Read-out in assay [1]: sulfotransferase 2A1 (SULT2A1), SULT2A1 (gene 6822)
Description: LTEA_HepaRG_SULT2A1: Life Technologies and Expression Analysis (LTEA) Assay for sulfotransferase 2A1 (SULT2A1) using HepaRG (AID 2283531). To be noted: mRNA level, 48 h; actives raise or lower the signal. The essentials: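 Gene-expression endpoint in a human liver cell line: SULT2A1 mRNA change after 48 h chemical treatment, curves fitted in both directions relative to 0.5% DMSO vehicle. Concentrations spanned eight half-log steps from 100 uM.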

Read-out in assay [2]: Transforming Growth Factor (TGFA), TGFA (gene 7039)
Briefly: LTEA_HepaRG_TGFA: Life Technologies and Expression Analysis (LTEA) Assay for Transforming Growth Factor (TGFA) using HepaRG (AID 2283532). Conditions: mRNA level, 48 h; actives raise or lower the signal. The essentials:
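Differentiated human HepaRG cells, plated 48 h then switched to serum-free induction medium, were exposed in duplicate for 48 h to 8-point half-log series from 100 uM in 0.5% DMSO. TGFA mRNA measured by qRT-PCR, normalized to ACTB/GAPDH/POLR2A, bidirectional fit versus DMSO.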

Read-out in assay [3]: Transforming Growth Factor (TGFB1), TGFB1 (gene 7040)
Briefly: LTEA_HepaRG_TGFB1: Life Technologies and Expression Analysis (LTEA) Assay for Transforming Growth Factor (TGFB1) Transporter using HepaRG (AID 2283533). Conditions: mRNA level, 48 h; actives raise or lower the signal. An outline of the steps: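 Eight-point concentration-response (max 100 uM, half-log) in HepaRG under serum-free induction conditions, 48 h. TGFB1 mRNA by qRT-PCR, housekeeping-normalized.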

Read-out in assay [4]: Tumor necrosis factor receptor 1 (TNFRSF1A), TNFRSF1A (gene 7132)
Description: LTEA_HepaRG_TNFRSF1A: Life Technologies and Expression Analysis (LTEA) Assay for Tumor necrosis factor receptor 1 (TNFRSF1A) using HepaRG (AID 2283535). Conditions: mRNA level, 48 h; actives raise or lower the signal. The essentials:
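Assay uses 48 h chemical treatment of differentiated HepaRG monolayers, tested in duplicate at eight concentrations from 100 uM downward in 0.5% DMSO. mRNA is normalized to ACTB, GAPDH and POLR2A, with induction or suppression fitted relative to vehicle.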

Read-out in assay [5]: Thyroid Hormone Responsive (THRSP), THRSP (gene 7069)
Description: LTEA_HepaRG_THRSP: Life Technologies and Expression Analysis (LTEA) Assay for Thyroid Hormone Responsive (THRSP) using HepaRG (AID 2283536). Conditions: mRNA level, 48 h; actives raise or lower the signal. An outline of the steps: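 Differentiated human HepaRG cells were exposed in duplicate for 48 h in serum-free induction medium to eight concentrations (top 100 uM, half-log steps, 0.5% DMSO). Expression was quantified by TaqMan qRT-PCR, normalized to ACTB, GAPDH and POLR2A, with bidirectional fitting against DMSO.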

Read-out in assay [6]: UDP glucuronosyltransferase (UGT1A1), UGT1A1 (gene 54658)
Briefly: LTEA_HepaRG_UGT1A1: Life Technologies and Expression Analysis (LTEA) Assay for UDP glucuronosyltransferase (UGT1A1) using HepaRG (AID 2283538). Conditions: mRNA level, 48 h; actives raise or lower the signal. The essentials: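 Readout is UGT1A1 transcript level by qRT-PCR, normalized to three housekeeping genes, after 48 h chemical treatment of HepaRG cells. Concentrations ran from 100 uM down in half-log steps with 0.5% DMSO, and gain or loss relative to DMSO was fitted.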

Read-out in assay [7]: UDP glucuronosyltransferase (UGT1A6), UGT1A6 (gene 54578)
Description: LTEA_HepaRG_UGT1A6: Life Technologies and Expression Analysis (LTEA) Assay for UDP glucuronosyltransferase (UGT1A6) using HepaRG (AID 2283539). Conditions: mRNA level, 48 h; actives raise or lower the signal. The essentials:
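Measures mRNA change in HepaRG hepatic cells exposed 48 h to chemicals (eight-point, maximum 100 uM, 0.5% DMSO vehicle) in serum-free induction medium. Expression normalized to endogenous controls; DMSO served as negative control and baseline.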

Read-out in assay [8]: X-box binding protein 1 (XBP1), XBP1 (gene 7494)
Briefly: LTEA_HepaRG_XBP1: Life Technologies and Expression Analysis (LTEA) Assay for X-box binding protein 1 (XBP1) using HepaRG (AID 2283540). To be noted: mRNA level, 48 h; actives raise or lower the signal. The essentials: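 Eight concentrations (half-log, highest 100 uM, 0.5% DMSO) tested in duplicate on HepaRG cells over 48 h in serum-free induction medium; qRT-PCR of XBP1 normalised to ACTB, GAPDH, POLR2A.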

A short description of assay [9]: LTEA_HepaRG_LDH_cytotoxicity: Cytotoxicity Assessment in the Life Technologies and Expression Analysis (LTEA) Assay (AID 2283563; active = hit-call score of the fitted dose curve at least 0.9, where 1 is the maximum;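 as to AC50: LDH activity released into spent culture medium as a marker of cell death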). An outline of the steps: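 Spent-medium LDH after 48 h chemical exposure of HepaRG cells in serum-free induction medium; eight concentrations, half-log dilutions from 100 uM, duplicate wells, fitted upward relative to 0.5% DMSO.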
The nature of assay [10]: ATG_XTT_Cytotoxicity: Cytotoxicity Assessment in the Attagene TRANS-FACTORIAL HepG2 Assay (AID 2283584; active = hit-call score of the fitted dose curve at least 0.9, where 1 is the maximum). An outline of the steps: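 24 h chemical exposure of reporter-transfected HepG2; XTT signal loss vs DMSO indicates cytotoxicity.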
Read-out in assay [11]: TIMP1, TIMP1 (gene 7076)
Briefly: LTEA_HepaRG_TIMP1: Life Technologies and Expression Analysis (LTEA) Assay for TIMP1 using HepaRG (AID 2283534). Conditions: mRNA level, 48 h; actives raise or lower the signal. An outline of the steps: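 TIMP1 induction or repression in HepaRG cells after 48 h chemical exposure (eight concentrations, highest 100 uM), assessed by normalized qRT-PCR with bidirectional fitting to DMSO controls.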

Read-out in assay [12]: Cellular tumor antigen p53 (Homo sapiens) (UniProt P04637)
Briefly: LTEA_HepaRG_TP53: Life Technologies and Expression Analysis (LTEA) Assay for Tumor Protein P53 (TP53) using HepaRG (AID 2283537). To be noted: mRNA level, 48 h; actives raise or lower the signal. The essentials: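 Differentiated HepaRG cells in serum-free induction medium exposed 48 h in duplicate to 8 half-log concentrations, top 100 uM, 0.5% DMSO. TP53 mRNA by TaqMan qRT-PCR (Fluidigm), normalized to ACTB, GAPDH, POLR2A; fitted bidirectionally versus DMSO.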

For assay [13], the target named is Cellular tumor antigen p53 (Homo sapiens) (UniProt P04637). Briefly: TOX21_p53_BLA_p2_ratio: Tox21 HCT-116 p53 Agonism Beta-lactamase Assay, Ratio, Phase 2 (AID 2283592; active = hit-call score of the fitted dose curve at least 0.9, where 1 is the maximum). The essentials: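 Human colon HCT116 cells with an inducible p53 beta-lactamase reporter are exposed to test chemicals for 16 h at 37C. Reporter induction is read as the 460/530 nm emission ratio after CCF4-AM loading, normalized to DMSO.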
Chain of Cellular tumor antigen p53 (Homo sapiens) (P04637 whole entry, looked up): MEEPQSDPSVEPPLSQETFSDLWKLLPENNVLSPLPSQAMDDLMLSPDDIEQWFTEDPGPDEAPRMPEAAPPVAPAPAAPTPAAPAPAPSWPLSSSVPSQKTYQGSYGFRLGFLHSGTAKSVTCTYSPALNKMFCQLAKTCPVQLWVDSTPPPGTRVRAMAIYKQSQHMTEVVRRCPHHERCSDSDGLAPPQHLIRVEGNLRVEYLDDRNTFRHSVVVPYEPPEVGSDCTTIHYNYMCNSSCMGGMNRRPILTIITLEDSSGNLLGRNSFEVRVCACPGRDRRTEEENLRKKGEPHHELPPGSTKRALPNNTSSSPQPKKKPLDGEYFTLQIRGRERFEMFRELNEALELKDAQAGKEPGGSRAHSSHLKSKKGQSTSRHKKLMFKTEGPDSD

A short description of assay [14]: TOX21_p53_BLA_p3_viability: Viability Assessment in the Tox21 HCT-116 p53 Agonism Beta-lactamase Assay, Phase 3 (AID 2283593; active = hit-call score of the fitted dose curve at least 0.9, where 1 is the maximum;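 also: cells exposed to compound for 16 h before reading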). An outline of the steps:
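HCT-116 cells (4000/well) rested 5 h at 37C, then got DMSO compounds by pin tool (217-fold dilution) for 16 h at 37C, 5% CO2. After the bla read, CellTiter-Glo was added and luminescence read at 30 min, room temperature.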

In assay [15] the target is Cellular tumor antigen p53 (Homo sapiens) (UniProt P04637). Description: TOX21_p53_BLA_p3_ratio: Tox21 HCT-116 p53 Agonism Beta-lactamase Assay, Ratio, Phase 3 (AID 2283596; active = hit-call score of the fitted dose curve at least 0.9, where 1 is the maximum). An outline of the steps:
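HCT116 p53-bla cells (4000/well) given compound in DMSO (217-fold dilution) after 5 h, incubated 16 h at 37C. CCF4-AM substrate 2 h at room temperature; 460/530 nm emission ratio, gain fitted against DMSO.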

A short description of assay [16]: TOX21_p53_BLA_p4_viability: Viability Assessment in the Tox21 HCT-116 p53 Agonism Beta-lactamase Assay, Phase 4 (AID 2283597; active = hit-call score of the fitted dose curve at least 0.9, where 1 is the maximum;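 also: hits lower the luminescence signal meaning cytotoxicity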). The essentials: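 Luminescent ATP readout (CellTiter-Glo, 30 min, room temperature) in the same wells as the p53 bla ratio. HCT116 cells were treated for 16 h at 37C with DMSO-dissolved compounds.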
For assay [17], the target named is Cellular tumor antigen p53 (Homo sapiens) (UniProt P04637). Description: TOX21_p53_BLA_p5_ratio: Tox21 HCT-116 p53 Agonism Beta-lactamase Assay, Ratio, Phase 5 (AID 2283599; active = hit-call score of the fitted dose curve at least 0.9, where 1 is the maximum). An outline of the steps:
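HCT-116 cells carrying a p53-inducible beta-lactamase reporter were seeded at 4000 cells/well and dosed after 5 h with compound in DMSO (217-fold dilution). After 16 h at 37C, CCF4-AM substrate was added for 2 h, and the 460/530 nm emission ratio was scored as gain-of-signal versus DMSO.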

The nature of assay [18]: TOX21_p53_BLA_p5_viability: Viability Assessment in the Tox21 HCT-116 p53 Agonism Beta-lactamase Assay, Phase 5 (AID 2283600; active = hit-call score of the fitted dose curve at least 0.9, where 1 is the maximum). An outline of the steps: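 Seeded cells (4000/well) settle 5 h before compound addition. Plates then incubate 16 h at 37C, receive FRET substrate for 2 h, and finally CellTiter-Glo, with luminescence measured after a 30 min room-temperature incubation.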

The target in assay [19] is Cellular tumor antigen p53 (Homo sapiens) (UniProt P04637). Briefly: TOX21_p53_BLA_p4_ratio: Tox21 HCT-116 p53 Agonism Beta-lactamase Assay, Ratio, Phase 4 (AID 2283601; active = hit-call score of the fitted dose curve at least 0.9, where 1 is the maximum). An outline of the steps:
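HCT116 cells carrying an inducible beta-lactamase reporter were plated at 4000 cells/well, rested 5 h, then exposed to compounds in DMSO (217-fold dilution) for 16 h at 37C. CCF4-AM substrate was loaded 2 h at room temperature; 460/530 nm emission ratio scored gain-of-signal versus DMSO.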

Assay [20] is described as follows: TOX21_p53_BLA_p2_viability: Viability Assessment in the Tox21 HCT-116 p53 Agonism Beta-lactamase Assay, Phase 2 (AID 2283591; active = hit-call score of the fitted dose curve at least 0.9, where 1 is the maximum;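 also: compound exposure lasted 16 h at 37 °C; actives lower the ATP signal meaning cytotoxicity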). The essentials:
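HCT-116 p53-bla cells (4000/well) rested 5 h at 37C, then received compounds in DMSO (217-fold dilution) for 16 h at 37C, 5% CO2. After the CCF4 read, CellTiter-Glo was added; ATP luminescence was read after 30 min at room temperature.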

Where “and” joins values, the source holds several entries; their conditions need not be identical. Equal entries are not always repeated. Inconclusive results are not listed. Some structures have more than one record in an assay (separate samples or runs), and their calls can disagree. Calls of active or inactive are those of the source. The calls were made as follows, unless noted: active = hit-call score of the fitted dose curve at least 0.9, where 1 is the maximum; inactive = score below 0.9.

In the case of `CCCN(CCC)c1c([N+](=O)[O-])cc(S(N)(=O)=O)cc1[N+](=O)[O-]`, the AC50 (usually the concentration at which the activity in the assay is half-maximal) in assay [1] was 92.1 µM (active) and 76.9 µM (active) and 81 µM (active); in assay [3] it was 93.9 µM (active); in assay [4], 82.1 µM (active); in assay [6], 7.17 µM (active) and 86.5 µM (active) and 89.5 µM (active); in [7], 79.1 µM (active) and 78.9 µM (active); in [8] it was 96.7 µM (active) and 79.1 µM (active). In addition, the AC50 in assay [9] was 76.5 µM (active) and 78.3 µM (active) and 77.5 µM (active). Further, the compound was called inactive in assay [2], in [3], in [4], in [5], in assay [7] and in assay [8]. Further, the call in [10] was inactive.

Consider `CC1COC(Cn2cncn2)(c2ccc(Oc3ccc(Cl)cc3)cc2Cl)O1` (stereo unspecified), for which the AC50 was 19.6 µM (active) in assay [1]; 13.6 µM (active) in assay [2]; 89.8 µM (active) in assay [3]; 77 µM (active) in [11]; 72.2 µM (active) in assay [4]; 7.86 µM (active) in assay [5]. The concentration at half-maximal activity (AC50) in [12] was 11.6 µM (active); in assay [6], 50 µM (active); in assay [7], 63.9 µM (active); in [9] it was 58.7 µM (active); in assay [13] it was 21.4 µM (active); in assay [15], 46.1 µM (active). In addition, the AC50 in assay [16] was 71.1 µM (active); in [17], 66.3 µM (active); in assay [19], 90.3 µM (active). Further, the result in [8], in [14] and in [18] was inactive.

For `CCCCNC(=O)OCC#CI`, the AC50 is 50 µM (active) in [1]; 50 µM (active) in [5]; 24.9 µM (active) in assay [6]; 50 µM (active) in assay [8]; 67 µM (active) in assay [13]; 59.5 µM (active) and 78 µM (active) in assay [15]. Besides, the AC50 is 35.9 µM (active) in [16], 78.1 µM (active) in assay [17] and 12.8 µM (active) in [19]. Besides, the result in assay [2], in assay [3], in assay [4], in assay [12], in [7] and in [9] was inactive. The compound was classed as inactive in assay [10], in [13], in assay [14], in assay [16], in assay [17] and in [18]. In addition, in [19], the result was inactive.

Take `CNC(=O)ON=CC(C)(C)SC`: the compound was called inactive in [1], in assay [2], in [3], in assay [4], in assay [5] and in [12]. Moreover, the outcome in assay [6], in assay [7], in assay [8], in assay [9], in assay [10] and in [20] was inactive. For the same compound, the outcome in [13], in assay [14], in assay [15], in [16], in [17] and in [18] was inactive. For the same compound, in assay [19], the result was inactive.

On to `Cc1cc(Cl)ccc1OCC(=O)O`, for which the AC50 in [1] was 85.8 µM (active). Moreover, the outcome in assay [2], in [3], in assay [4], in assay [5], in [12] and in assay [6] was inactive. The compound was classed as inactive in [7], in assay [8], in [9], in [10], in assay [13] and in assay [14]. Moreover, the outcome in assay [15], in [16], in assay [17], in assay [18] and in assay [19] was inactive.

Regarding `CC(C)C1(C)N=C(c2nc3ccccc3cc2C(=O)O)NC1=O` (stereo unspecified), the result in assay [1], in assay [2], in assay [3], in assay [11], in [4] and in assay [5] was inactive. Moreover, the call in assay [12], in [6], in assay [7], in assay [8], in assay [13] and in assay [15] was inactive. Besides, the result in assay [16], in assay [17] and in assay [19] was inactive.
